Results filed as inconclusive are left out. More than one record can exist for a structure, and the calls need not agree. Activity calls are given as the source filed them. Unless noted, the call rests on the fitted dose curve; in most records, active means well fitted curve in the direction sought with a large enough effect in the repeat runs; inconclusive means weak or mixed curves; inactive means no such curve, though single readings can be large; an effect the other way counts as inactive or inconclusive.

Assay [1] can be described thus: qHTS assay to identify small molecule agonists of the vitamin D receptor (VDR) signaling pathway - cell viability counter screen (AID 743224). Further: series mostly up to about 63 µM; nearly all actives have a fitted effect of over 50% in size. An outline of the steps:
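Cytotoxicity counter screen: VDR-bla cells, 16 h compound exposure at 37C, 5% CO2; CellTiter-Glo luminescence, 30 min RT, same wells as bla read.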

Assay [2] can be described thus: qHTS assay to identify small molecule antagonists of the vitamin D receptor (VDR) signaling pathway - cell viability counter screen (AID 743225). Further: nearly all actives have a fitted effect of over 50% in size. The essentials:
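Cells (VDR-UAS-bla HEK 293T) are plated, rested 4 h at 37C, dosed with compound and 3 nM final 1-alpha,25-dihydroxy vitamin D3, and incubated 16 h. Viability is taken from CellTiter-Glo luminescence in the reporter wells.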
On the technique in general: Quantitative high-throughput screening tests each substance at several concentrations.

Assay [3] can be described thus: qHTS assay to identify small molecule agonists of the NFkB signaling pathway - cell viability counter screen (AID 1159515; calls by dose curve; further: series mostly up to about 61 µM; nearly all actives have a fitted effect of over 55% in size). The essentials:
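ME-180 NFkB-bla cells, 2,000/well; overnight attach; compound 5 hr, 37 C/5% CO2; LiveBLAzer substrate 1.5 hr RT; then CellTiter-Glo in same wells, 30 min RT, luminescence read.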

Assay [4] is described as follows: qHTS assay to identify small molecule agonists of the endoplasmic reticulum stress response signaling pathway (AID 1159516; active means well fitted activation curve with a large enough effect in the signal ratio in the repeat runs, not every such curve was filed as active; the % refers to the signal ratio). The essentials: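 HeLa ESRE-bla reporter line; cpd 5 h, 37 C/5% CO2; LiveBLAzer B/G FRET substrate 2 h RT; ex 405, em 460/530 nm.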
Assay [5] in a line: qHTS assay to identify small molecule agonists of the endoplasmic reticulum stress response signaling pathway - cell viability counter screen (AID 1159517; calls by dose curve;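 further: HeLa cells carrying an ER stress response element beta-lactamase reporter; series mostly up to about 61 µM; nearly all actives have a fitted effect of over 50% in size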). An outline of the steps:
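Steps: seed 1,500 ESRE-bla HeLa cells per well; incubate overnight at 37 C, 5% CO2; add compounds in DMSO for 5 hr; run FRET substrate 2 hr RT; add CellTiter-Glo, wait 30 min, read luminescence.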

A short description of assay [6]: qHTS assay to identify small molecule antagonists of the retinoid-related orphan receptor gamma (ROR-gamma) signaling pathway - cell viability counter screen (AID 1159520). Further: nearly all actives have a fitted effect of over 50% in size. An outline of the steps: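 Tet-on ROR gamma CHO cells were given compounds for 2 hr, then doxycycline hyclate at 1 uM final, and incubated 16 hr at 37 C. Viability was measured as ATP content by CellTiter-Glo luminescence.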

A short description of assay [7]: qHTS assay to identify small molecule agonists of the AP-1 signaling pathway - cell viability counter screen (AID 1159525; calls by dose curve; further: nearly all actives have a fitted effect of over 55% in size). An outline of the steps:
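Same-well cytotoxicity counter screen of the Tox21 10K library in ME-180 cells. The readout is ATP-dependent luminescence after 5 h compound treatment. Data are normalised to DMSO and tetra n-octyl ammonium bromide controls.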

Assay [8] can be described thus: qHTS assay to identify small molecule agonists of the AP-1 signaling pathway (AID 1159526; calls by dose curve).
The target of assay [9] is Retinoic acid receptor RXR-alpha (Homo sapiens) (UniProt P19793). Briefly: qHTS assay to identify small molecule agonists of the RXR signaling pathway (AID 1159527; calls by dose curve; further: nearly all actives have a fitted effect of over 35% in size; further: potency means the concentration at half of the fitted maximal effect). The essentials:
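qHTS of the Tox21 10K library in GeneBLAzer RXR-alpha HEK 293T cells carrying a beta-lactamase reporter […]; 16 hr treatment, 9-cis retinoic acid as agonist control, FRET read-out.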

Assay [10] can be described thus: qHTS assay to identify small molecule agonists of the RXR signaling pathway - cell viability counter screen (AID 1159529). An outline of the steps:
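Cell viability is measured by CellTiter-Glo luminescence, 30 min at room temperature, in wells already read for beta-lactamase. Engineered HEK 293T cells (RXR-alpha-UAS-bla) are dosed 16 hr at 37 C. Tetraoctyl ammonium bromide serves as positive control.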

A short description of assay [11]: qHTS assay to identify small molecule antagonists of the retinoid acid receptor (RAR) signaling pathway - cell viability counter screen (AID 1159551). Further: nearly all actives have a fitted effect of over 35% in size. The essentials: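 C3RL4 RARE-luciferase line; cpds + retinol 1 uM final, 6 h, 37 C/5% CO2; CellTiter-Glo ATP luminescence, 30 min RT.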
The nature of assay [12]: qHTS assay to identify small molecule antagonists of the retinoic acid receptor (RAR) signaling pathway (AID 1159552; further: nearly all actives have a fitted effect of over 50% in size). An outline of the steps:
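Quantitative HTS in C3RL4 RARE-luciferase reporter cells. Compounds were added with 1 uM (final) retinol; luminescence was read after 6 hr.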

Assay [13] is described as follows: qHTS assay to identify small molecule agonists of the retinoic acid receptor (RAR) signaling pathway (AID 1159553). An outline of the steps:
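RARE-luc C3RL4 cells; overnight attachment 37 C/5% CO2; compound (DMSO) 6 hr; luciferase reagent, 30 min RT; luminescence read-out.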

Assay [14] deals with Nuclear receptor ROR-gamma (Homo sapiens) (UniProt P51449). Kind of assay: qHTS assay to identify small molecule antagonists of the retinoid-related orphan receptor gamma (ROR-gamma) signaling pathway (AID 1159521). The essentials:
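RORγ antagonism is scored from reduced reporter luminescence in Tet-on CHO cells. Induction used 1 uM final doxycycline hyclate for 16 h at 37 C, following a 2 h compound exposure.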

Assay [15] can be described thus: qHTS assay to identify small molecule antagonists of the estrogen related receptor (ERR) signaling pathway - cell viability counter screen (AID 1224818). Further: series mostly up to about 46 µM. The essentials:
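Fluorescence from CellTiter-Fluor, read 30 min after reagent addition at 37 C, measured viability of ERR cells exposed to compounds for 17.5 h. Cells had settled 6 h before dosing.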

The nature of assay [16]: qHTS assay to identify small molecule antagonists of the estrogen related receptor (ERR) signaling pathway (AID 1224819). An outline of the steps: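 Luminescence readout (One-Glo, 30 min, RT) of ERR cell line after 18 h compound exposure at 37 C; cells seeded 2,000/well, pre-incubated 6 h, compounds pinned from DMSO stocks.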
For assay [17], the system named is estrogen-related receptor alpha (ERRalpha) with PGC-1alpha coactivator, human. Briefly: qHTS assay to identify small molecule antagonists of the estrogen related receptor signaling pathway with the pleiotropic PPARgamma coactivator (PGC) (AID 1224821; calls by dose curve). An outline of the steps: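 Screening used NTP's PGC/ERR cells, dosed via pin tool with compound in DMSO alongside positive and negative controls. After 18 h at 37 C, One-Glo reagent sat 30 min at room temperature before luminescence detection.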

Assay [18] can be described thus: qHTS assay to identify small molecule antagonists of the estrogen related receptor signaling pathway with the pleiotropic PPARgamma coactivator (PGC) cell viability counter screen (AID 1224822; further: series mostly up to about 46 µM). The essentials: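 Fluorescence read-out of CellTiter-Fluor after 30 min at 37 C; PGC/ERR cells, 2,000 per well, had been exposed to DMSO-dissolved compounds for 17.5 h following a 6 h pre-incubation.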

Assay [19] is described as follows: qHTS assay to identify small molecule agonists of the estrogen related receptor signaling pathway with the pleiotropic PPARgamma coactivator (PGC) (AID 1224823). The essentials:
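In this quantitative high-throughput screen, an 18 h, 37 C treatment of PGC/ERR cells with compounds in DMSO preceded a One-Glo luminescence read taken after 30 min at room temperature.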

Retinoic acid receptor RXR-alpha (Homo sapiens), sequence (P19793 whole entry, looked up): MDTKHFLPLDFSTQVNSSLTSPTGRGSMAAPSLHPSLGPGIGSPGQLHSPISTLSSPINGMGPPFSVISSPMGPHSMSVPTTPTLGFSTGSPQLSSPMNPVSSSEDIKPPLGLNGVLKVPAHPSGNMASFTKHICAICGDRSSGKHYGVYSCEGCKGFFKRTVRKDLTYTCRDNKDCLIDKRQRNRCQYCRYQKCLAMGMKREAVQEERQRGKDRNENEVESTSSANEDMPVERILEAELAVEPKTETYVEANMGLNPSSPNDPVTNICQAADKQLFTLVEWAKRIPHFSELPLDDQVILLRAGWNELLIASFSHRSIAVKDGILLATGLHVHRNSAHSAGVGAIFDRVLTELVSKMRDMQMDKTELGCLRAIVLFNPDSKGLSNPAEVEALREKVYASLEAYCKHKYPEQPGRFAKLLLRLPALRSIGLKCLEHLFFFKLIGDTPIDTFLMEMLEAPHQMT

For `FC(F)OC(F)(F)C(F)Cl` (stereo not given), the Potency entry in [1], in [2], in [3], in assay [4], in [5] and in [6] was “inactive” in each case. In addition, the Potency result in [7], in [8], in assay [9], in [10], in assay [11] and in assay [12] was “inactive” throughout.
With `COc1ccc(C(=O)c2c(C)n(CCN3CCOCC3)c3ccccc23)cc1`, the Potency entry in assay [1], in assay [2], in assay [3], in assay [4], in [5] and in [6] was “inactive” in each case. In addition, the Potency entry in assay [8], in assay [11], in assay [12] and in [13] was “inactive” in each case.
Take `CCCN(CCC)C(=O)Cc1c(-c2ccc(Cl)cc2)nc2ccc(Cl)cn12`: the Potency result in assay [1], in assay [2], in [3], in assay [4], in [6] and in assay [14] was “inactive” throughout. The Potency entry in [7], in assay [8], in assay [9], in assay [10], in assay [11] and in [12] was “inactive” throughout. Also, the Potency result in [13] was “inactive”.
As for `C=CCOC(=O)C(C)(C)OC(=O)c1cc(-n2c(=O)cc(C(F)(F)F)n(C)c2=O)ccc1Cl`, the Potency result in assay [2], in assay [3], in assay [4], in assay [5], in assay [6] and in assay [7] was “inactive” throughout. Also, the Potency entry in [8], in [10] and in [11] was “inactive” each time.
Take `ClCc1ccccc1Cl`: the Potency entry in assay [1], in assay [2], in assay [3], in assay [4], in [6] and in assay [14] was “inactive” in each case. The Potency result in assay [7], in assay [8], in assay [9], in assay [10], in [11] and in assay [12] was “inactive” throughout. Also, in assay [13], the Potency result was “inactive”.
`Nc1ccccc1C(=O)OCC(O)CO` (stereo not given): the Potency entry in [1], in assay [2], in [3], in assay [4], in [5] and in [6] was “inactive” throughout. The Potency result in assay [7], in assay [8], in assay [10], in [11], in [12] and in [13] was “inactive” each time.
Regarding `C[C@@H]1C[C@@H]([C@H](O)CC2CC(=O)NC(=O)C2)C(=O)[C@@H](C)C1`, the Potency result in [1], in assay [2], in [3], in [4], in [5] and in assay [7] was “inactive” in each case. Moreover, the Potency result in assay [10] is “inactive”.
Consider `O=C(O)C(F)(F)C(F)(F)C(F)(F)C(F)(F)C(F)(F)C(F)(F)C(F)(F)C(F)(F)F`, for which the Potency result in assay [1], in [3], in [4], in [5], in assay [6] and in assay [7] was “inactive” in each case. Besides, the Potency result in [8], in assay [11] and in assay [13] was “inactive” in each case. Further, the Potency in [9] is 21.9 µM (active).
As to `CCCCCCCCCCCCCCCl`, the Potency entry in assay [1], in [2], in assay [3], in assay [4], in assay [5] and in assay [6] was “inactive” in each case. Besides, the Potency entry in [7], in [8], in assay [10], in [11], in assay [12] and in [13] was “inactive” throughout.
Turning to `CON(C)C(=O)Nc1ccc(Cl)cc1`, the Potency result in assay [3], in assay [4], in assay [6], in assay [14], in assay [7] and in assay [8] was “inactive” throughout. For the same compound, the Potency entry in assay [9], in assay [11] and in assay [12] was “inactive” each time.
For `CCC1(C2=NCCN2)Cc2ccccc2O1` (stereo not given), the Potency entry in assay [1], in [2], in assay [3], in assay [4], in assay [6] and in assay [14] was “inactive” throughout. Also, the Potency result in assay [7], in assay [8], in assay [9], in assay [10] and in assay [11] was “inactive” in each case. The result in assay [15], in assay [16], in assay [17], in [18] and in assay [19] was inactive.
On to `C=CCSSCC=C`, for which the Potency result in assay [1], in [3], in [4], in assay [5], in assay [6] and in [8] was “inactive” in each case. The Potency result in assay [9], in assay [10], in assay [11] and in assay [12] was “inactive” in each case.
As to `CCOC(=O)C1OC1(C)c1ccccc1` (stereo not given), the Potency result in assay [1], in assay [2], in assay [3], in [4], in assay [6] and in assay [14] was “inactive” in each case. The Potency entry in [7], in assay [8], in assay [10] and in assay [11] was “inactive” each time. Moreover, the Potency in [9] was 13.9 µM (active) and inactive.
Regarding `CC(C)(C)N(NC(=O)c1ccc(Cl)cc1)C(=O)c1ccccc1`, the Potency entry in [1], in assay [2], in assay [3], in assay [4], in assay [6] and in assay [14] was “inactive” in each case. The Potency result in [7], in assay [8], in assay [9], in assay [10], in assay [11] and in assay [12] was “inactive” each time.
Regarding `Cc1ccc(N)c(C)c1`, the Potency entry in assay [1], in assay [2], in assay [3], in [4], in [5] and in [6] was “inactive” throughout. Also, the Potency entry in assay [7], in [8], in assay [9] and in [11] was “inactive” throughout.
In the case of `Cc1ccccc1`, the Potency entry in assay [1], in assay [2], in assay [3], in assay [4], in assay [5] and in assay [6] was “inactive” each time. The Potency result in [7], in assay [8], in assay [9], in assay [11], in [12] and in assay [13] was “inactive” throughout.
On to `C=CCc1ccccc1O`, for which the Potency result in [1], in assay [2], in assay [3], in assay [4], in assay [6] and in assay [14] was “inactive” each time. Moreover, the Potency entry in assay [7], in assay [8], in [9], in [10], in assay [11] and in assay [12] was “inactive” in each case.

(Values after PubChem BioAssay (Tox21).)
